From PubChem BioAssay (NCI)
About 83,000 compounds went through this panel and 20% of them were active in at least one assay; those are over-represented in the sample as a whole.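 The endpoint reported here, percent growth, reads 100 for growth as untreated, 0 for no net growth and -100 for all cells dead.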 Activity calls are given as the source filed them. The calls were made as follows: active = growth percent below 10; inactive = the rest.

Key:
Assay in all cases: NCI-60 one-dose screen, 48 h (100 = growth as untreated, 0 = no growth, -100 = all killed)
Settings in all cases: 10 µM unless noted
[1] = test system: SR leukemia
[2] = test system: RPMI-8226 leukemia
[3] = test system: OVCAR-8 ovarian
[4] = test system: OVCAR-5 ovarian
[5] = test system: OVCAR-4 ovarian
[6] = test system: SK-OV-3 ovarian
[7] = test system: IGROV1 ovarian
[8] = test system: OVCAR-3 ovarian
[9] = test system: HS 578T breast
[10] = test system: NCI/ADR-RES ovarian
[11] = test system: T-47D breast
[12] = test system: BT-549 breast
[13] = test system: MDA-MB-435 melanoma
[14] = test system: SW-620 colon
[15] = test system: MCF7 breast
[16] = test system: HCT-116 colon
[17] = test system: HCC-2998 colon
[18] = test system: KM12 colon

Measured: growth

O=C(/C=C(/C=C/c1coc2ccccc12)OB(F)F)/C=C/c1coc2ccccc12
inactive: [1] 48.8% | [2] 84.9% | [3] 87.7% | [4] 113% | [5] 107% | [6] 122% | [7] 97.5% | [8] 58.2% | [9] 91.4% | [10] 102% | [11] 88.1% | [12] 99.3% | [13] 48.1% | [14] 86.3% | [15] 82.8% | [16] 75.3% | [17] 98.8% | [18] 91.3%

Clc1ccc(-c2ccc(CNCC3CCNCC3)o2)c(-c2ccccc2)c1
inactive: [6] 45.4%
active: [1] -60.9% | [2] -54.4% | [3] -66.9% | [4] -90.6% | [5] -38.2% | [7] -64% | [8] -79.9% | [9] -49.8% | [10] -32.5% | [11] -75.2% | [12] -5.56% | [13] -92% | [14] -85.9% | [15] -73.9% | [16] -87.2% | [17] -77.6% | [18] -84.2%

CCc1c2c(nc3ccc(OCc4ccc(B(O)O)cc4)cc13)-c1cc3c(c(=O)n1C2)COC(=O)[C@]3(O)CC
inactive: [4] 11.5% | [5] 24.2% | [7] 17.6% | [9] 36.7% | [14] 13.8% | [17] 19.2%
active: [1] -2.77% | [2] 6.35% | [3] 6.94% | [6] -4.91% | [8] 6.75% | [10] -0.104% | [11] -1.27% | [12] -3.67% | [13] 6.63% | [15] 1.65% | [16] 4.57% | [18] 1.86%

O=S(=O)(Nc1ccc(-n2cnc3cc(-c4ccc(O)cc4)ccc32)cc1)c1ccccc1
inactive: [1] 78% | [2] 69.1% | [3] 84.4% | [4] 111% | [5] 74.1% | [6] 127% | [7] 91.4% | [8] 95.8% | [9] 97.3% | [10] 91.9% | [12] 94.3% | [13] 98.5% | [14] 109% | [15] 87.9% | [16] 90.3% | [17] 115% | [18] 54.6%
active: [11] 9.89%

Cc1cnc(C(=O)Nc2nc3ccc(S(=O)(=O)Nc4ccc(C5(C(F)(F)F)CC5)cc4)cc3[nH]2)cn1
inactive: [1] 18.9% | [3] 25.8% | [4] 38.8% | [5] 32.9% | [6] 36.9% | [7] 31.4% | [10] 15.8% | [11] 21.6% | [12] 40.6% | [14] 15% | [15] 17.4% | [16] 19.5% | [17] 42.4% | [18] 16%
active: [2] 6.96% | [8] -19.3% | [9] 8.52% | [13] -77.5%

Oc1cccc(CCc2ccc(Oc3cc(CCc4cccc(O)c4)cc(O)c3O)cc2)c1
inactive: [1] 35.9% | [2] 39.5% | [3] 75.3% | [4] 107% | [5] 58.9% | [6] 94.8% | [7] 41.7% | [8] 63.8% | [9] 84.4% | [10] 82.1% | [11] 73% | [12] 82% | [13] 68.6% | [14] 79% | [15] 77.8% | [16] 73.2% | [17] 92% | [18] 81.5%

COc1cc2nc(-c3ccc(Cl)cc3)cc(OCCCN3CCCC3)c2cc1OC
inactive: [1] 14.5% | [2] 20.2% | [3] 56.2% | [4] 52.6% | [5] 58.2% | [6] 75.5% | [7] 34.5% | [8] 74.4% | [9] 68.6% | [10] 47.3% | [11] 32% | [12] 37.3% | [14] 30.4% | [15] 48.1% | [16] 23.4% | [17] 72.4% | [18] 41.4%
active: [13] -7.23%

Cc1ccc(/C=N/NC(=O)CSc2nc3ccccc3c(=O)n2Cc2ccc(S(N)(=O)=O)cc2)cc1
inactive: [1] 49.4% | [2] 95.1% | [3] 93.6% | [4] 95.6% | [5] 106% | [6] 103% | [7] 96.2% | [8] 79.6% | [9] 88.5% | [10] 96.8% | [11] 81.7% | [12] 103% | [13] 46.2% | [14] 94% | [15] 59.4% | [16] 97.8% | [17] 99.9% | [18] 86.3%

COc1ccc(/C=N/NC(=O)c2cnn3c2NC(c2ccccc2)C3)cc1OC (configuration not stated)
inactive: [1] 32.3% | [2] 83.2% | [3] 75.3% | [4] 92.1% | [5] 107% | [6] 78.9% | [7] 59.6% | [8] 18% | [9] 68% | [10] 85.5% | [11] 56% | [12] 42.3% | [14] 44.4% | [15] 29.6% | [16] 22% | [17] 67% | [18] 44.6%
active: [13] 0.386%

CCCCC[n+]1ccc(SCC(=O)N(C)c2ccc(Oc3ccccc3)cc2)c2ccccc21
inactive: [1] 84.5% | [2] 66.2% | [3] 98.4% | [4] 105% | [5] 92.6% | [6] 101% | [7] 117% | [8] 90.9% | [9] 109% | [10] 104% | [11] 68.5% | [12] 130% | [13] 98.1% | [14] 86.4% | [15] 95.7% | [16] 92.8% | [17] 100% | [18] 102%

COc1ccccc1NC(=O)C1CC(c2ccc(F)cc2)=NO1 (configuration not stated)
inactive: [1] 101% | [2] 97.1% | [3] 98.1% | [4] 108% | [5] 102% | [6] 112% | [7] 105% | [8] 110% | [9] 94.1% | [10] 95.8% | [11] 93.9% | [12] 112% | [13] 103% | [14] 102% | [15] 90.8% | [16] 103% | [17] 90.1% | [18] 101%

C/C(=N\NC(=O)CSc1nc2ccccc2c(=O)n1Cc1ccc(S(N)(=O)=O)cc1)c1ccc(F)cc1
inactive: [1] 100% | [2] 112% | [3] 101% | [4] 96.4% | [5] 99.8% | [6] 111% | [7] 106% | [8] 115% | [9] 102% | [10] 104% | [11] 96.7% | [12] 112% | [13] 104% | [14] 104% | [15] 96.1% | [16] 102% | [17] 112% | [18] 105%

COc1cc2nc(-c3ccc(Cl)cc3)cc(OCCCN3CCCCC3)c2cc1OC
active: [1] 9.98% | [13] -22.5%
inactive: [2] 21% | [3] 49.8% | [4] 49.3% | [5] 61.7% | [6] 78.9% | [7] 33.2% | [8] 72% | [9] 62.1% | [10] 46.4% | [11] 35.4% | [12] 40.9% | [14] 40.8% | [15] 45.8% | [16] 22.9% | [17] 67.7% | [18] 44.6%

N/C(=N\C(N)=N\c1nc2ccccc2s1)c1cnccn1
active: [1] 0% | [7] -1.19% | [8] 3.95% | [13] 4.7% | [16] 8.53% | [18] 8.11%
inactive: [2] 13.3% | [3] 28.1% | [4] 60.1% | [5] 14.9% | [6] 12.9% | [9] 49% | [10] 61.7% | [11] 18.2% | [12] 38.3% | [14] 11.4% | [15] 11.4% | [17] 18.5%

COc1cc2oc(-c3cccc(C(=O)Nc4ccccc4)c3)cc(=O)c2c(O)c1OC
active: [5] -20.2%
inactive: [1] 95.7% | [2] 83.5% | [3] 15.4% | [4] 94.4% | [6] 15% | [7] 85.4% | [8] 70.1% | [9] 11.1% | [10] 79.1% | [11] 55.8% | [12] 60.1% | [13] 58.3% | [14] 94.3% | [15] 78.1% | [16] 46.3% | [17] 89.7% | [18] 57.8%

COc1cc(C2=NN(C(C)=O)C(c3cc(OC)c(OC)c(OC)c3)C2)ccc1O (configuration not stated)
inactive: [1] 15.6% | [3] 24.7% | [4] 34% | [5] 35.3% | [6] 30.3% | [11] 45.6% | [12] 23.1% | [14] 12.4%
active: [2] -27.5% | [7] 2.82% | [8] -51.9% | [9] -1.42% | [10] -55.4% | [13] -76% | [15] 8.15% | [16] 6.96% | [17] -49.3% | [18] 2.51%

CCCOc1ccc(/C=N/Nc2cc(C)nc3ccc(Br)cc23)cc1
inactive: [2] 58.9% | [3] 88.2% | [4] 111% | [5] 88.1% | [6] 90.9% | [7] 90.4% | [8] 99.8% | [9] 106% | [10] 97.2% | [11] 96.4% | [12] 99.3% | [13] 85.8% | [15] 37.3% | [16] 26.6% | [17] 57.3% | [18] 76.2%
active: [1] -1.3% | [14] 6.14%

O=[N+]([O-])CC(c1ccccc1)c1c[nH]c2ccccc12 (configuration not stated)
active: [13] -14.6%
inactive: [1] 20.2% | [2] 50.7% | [3] 52.7% | [4] 79.4% | [5] 91.5% | [6] 96.3% | [7] 53.7% | [8] 42.4% | [9] 64% | [10] 26% | [11] 45.1% | [12] 56.6% | [14] 27.9% | [15] 29.9% | [16] 32.7% | [17] 77.2% | [18] 43.6%

N#CC1=C(/N=C/c2ccccc2)Oc2c(ccc3ccccc23)C1c1ccc([N+](=O)[O-])cc1 (configuration not stated)
inactive: [1] 81% | [2] 92% | [3] 95% | [4] 101% | [5] 88.2% | [6] 86.9% | [7] 56.6% | [8] 86.4% | [9] 91.6% | [10] 95.6% | [11] 76.5% | [12] 103% | [13] 101% | [14] 93% | [15] 78.4% | [16] 92% | [17] 98.3% | [18] 97.6%
